# Bioassay records: PubChem BioAssay, National Center for Advancing Translational Sciences (NCATS)
# Shown are actives, neighbours in structure and some others; about 21% of the full set was active somewhere.
# SARS PLP yeast = inhibitors of SARS-CoV papain-like protease in yeast | S. cerevisiae expressing SARS-CoV PLpro, growth rescue | Potency, µM (series often up to 32.9 µM), for the others: at the highest dose activity, positive = growth rescue, most hits filed as activators | hit rate 0.19% among 330,000 | AID 485353; calls by dose curve; note: potency is the fitted concentration of half-maximal effect; 0% is about no effect; nearly all actives have a fitted effect of over 55% in size
# CHX counter = counter-screen hit for Shiga toxin inhibitors, cycloheximide; cell reporter, cycloheximide protein synthesis inhibition counterscreen; max response, %; hit rate 12% among 300,000; AID 2314; in the data active = max response mostly above about 13%, no sharp cut-off; inactive = mostly below about 14%; note: read at 38.3 µM for the half of the compounds with a filed dose; 0% is about no effect
# Pf growth 96h = inhibits malaria parasite growth, 96 h; P. falciparum luciferase reporter growth, 96 h; Potency, µM (series often up to 28.7 µM), without a hit: top-dose activity change, negative = inhibition, most hits filed as inhibitors; hit rate 6.9% among 320,000; note: potency is the fitted concentration of half-maximal effect; % is set by controls: 0 for no effect and ±100 for the full control effect
#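 Delayed-death screen, second-generation endpoint: infected erythrocytes, 2% hematocrit, 0.05% parasitemia final; 96 hours at 37 C, 5% CO2; luciferase detection reagent; luminescence decrease equals reduced growth.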
# Shiga toxin inh = inhibitors of Shiga toxin in Vero cells. Vero cells, Shiga toxin protein synthesis inhibition reporter. inhibition, % at 38.7 µM. AID 2315. hit rate 9.2% among 290,000; in the data active = inhibition mostly above about 28%, no sharp cut-off; inactive = mostly below about 43%; note: 0% is about no effect
# Pf growth 48h = P. falciparum growth inhibition at 48 hours (one generation) | P. falciparum luciferase growth in erythrocytes, 48 h | Potency, µM (titrated, usually from 28.7 µM), inactives show top-dose activity change, negative = inhibition, most hits filed as inhibitors | hit rate 5.9% among 310,000; note: potency is the fitted concentration of half-maximal effect; % is set by controls: 0 for no effect and ±100 for the full control effect
#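 Read-out is firefly luciferase luminescence from an integrated reporter in P. falciparum, so falling signal marks reduced parasite growth. Infected erythrocytes were at 2% hematocrit and 0.1% parasitemia (final) in Albumax-supplemented RPMI 1640.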
# NS1 inh = inhibitors of influenza NS1 protein function; hit rate 0.4% among 270,000; Potency, µM (top dose mostly 46.1 µM), for inactives: top-dose activity, positive = more growth; calls by dose curve; note: potency is the fitted concentration of half-maximal effect; actives are rising curves; nearly all actives have a fitted effect of over 50% in size
#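 S. cerevisiae expressing influenza A NS1, grown in glucose, washed, then diluted 1:100 into pH 6.0 -URA galactose medium with 23 nl compound. Growth recovery read as OD600; NS1-free strain serves as control.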
# The depositor's hits bear a star; i = inactive; ? = inconclusive; nt = not tested or not shown; ! = a repeat was not active. Unless noted, calls come from the whole dose curve; as a rule, active = well fitted inhibition curve with a large enough effect; inconclusive = small, poorly fitted or top-dose-only effect, or another doubt; inactive = no such curve, though single readings can be large or run the other way.
SMILES,SARS PLP yeast,CHX counter,Pf growth 96h,Shiga toxin inh,Pf growth 48h,NS1 inh
C[C@H](N)c1nnc(SCC(=O)N(C)C)o1,-0.7%,16.8*,45.8%,17.4,36.1%,14.4%
COc1ccc(/C(C#N)=C/c2c(-c3ccc(Cl)cc3)nc3c(C)cccn23)cc1,-26.7%,-2.0,?,-18.3,?,-4.5%
COc1cccc(CN2CCN(C(=O)Cc3ccccc3OC)CC2)c1,0.2%,-0.9,?,-8.3,-12.8%,-2.6%
O=C(NCc1ccccc1)c1cc[n+](Cc2ccccc2)cc1,-0.3%,-5.7,?,-11.4,?,nt
Cc1noc(C)c1CC(=O)NC1CC(C)(C)Cc2c1cnn2-c1ccccc1 (centres undefined),0.4%,14.8,-1.5%,-2.3,-13.5%,8.0%
Cc1nn(Cc2ccccc2)c(Cl)c1C(=O)OC(C)C(=O)Nc1ccc(F)cc1Cl (centres undefined),14.1%,-1.1,13.1µM*,-4.5,?,-3.2%
O=C(Nc1ccc(Br)cn1)c1cccc(C(=O)Nc2ccc(Br)cn2)c1,-1.2%,2.2,8.7%,12.3,nt,-1.2%
COc1ccc(Cl)cc1Nc1nc(-c2sc(NC(=O)c3ccco3)nc2C)cs1,-1.8%,6.9,5.86µM*,-6.9,14.7µM*,11.8%
COc1ccc(C2SCC(=O)N2c2c(C)n(C)n(-c3ccccc3)c2=O)cc1OC (centres undefined),6.2%,-6.6,nt,-16.9,-6.9%,9.1%
O=C(N/N=C/C=C\c1ccccc1[N+](=O)[O-])c1ccco1,-1.2%,11.6,?,-2.4,?,nt
O=C(NCc1ccco1)c1cc2c(s1)CCCCC2,-33.2%,57.1*,nt,114.6*,29.9%,-37.5%
O=C(Nc1cccc(S(=O)(=O)N2CCOCC2)c1)c1ccc(N2CCCC2=O)cc1,-2.9%,nt,?,nt,?,nt
CC(=O)N(/N=C/c1cccc(C)c1)c1nc(-c2ccc(Br)cc2)cs1,-3.1%,-2.8,11.7µM*,11.8,?,-1.4%
COC(=O)c1ccc(N=NNc2cccc(Br)c2)cc1,-9.9%,63.4*,?,74.3*,244.2%,3.3%
Cc1ccc(NC(=O)C2C(=O)N(C)c3ccccc32)cc1 (centres undefined),-0.1%,18.8*,8.8%,42.1,-2.8%,28.5%
COC(=O)C1=C(c2c(C)noc2C)C[C@@H]2CC[C@H]1N2C(=O)NCc1ccc(C(F)(F)F)cc1,-6.1%,nt,-25.8%,nt,?,nt
O=C(CSc1ccc(-c2cccnc2)nn1)Nc1ccc(F)cc1,1.1%,4.7,?,15.5,-3.5%,-1.8%
CC(C)(C)NC(=O)c1nc2ccccc2s1,13.4%,20.5*,14.2%,46.6*,-11.1%,-7.1%
O=C(NC(=O)c1ccccc1F)OCc1ccc(Cl)cc1Cl,-1.9%,26.4*,-15.7%,69.3*,22.9%,-9.2%
CCN(CC)C(=O)CSc1nc(C)cc(C)c1C#N,-2.4%,4.4,95.4%,-1.9,-2.1%,nt
CC[C@H](NC(=O)[C@H](CCC(=O)O)NC(=O)[C@H](CCC(=O)O)NC(=O)[C@H](CC(=O)O[S+](=O)([O-])c1cccc2c(NCCN)cccc12)NC(=O)[C@H](CCC(=O)O)NC(=O)[C@H](CC(=O)O)NC(C)=O)C(=O)ON[C@@H](C)C(=O)N[C@@H](CO)C(=O)N[C@@H](CCCCNC(=O)c1ccc(N=Nc2ccc(N(C)C)cc2)cc1)C(N)=O,nt,7.6,nt,23.2,nt,nt
COc1cc(CN(C(=O)c2ccco2)c2ccc(C)cc2)ccc1O,-0.6%,-1.0,?,-1.2,11.7µM*,-3.6%
C/C(=N\Nc1nc(N2CCOCC2)nc(N2CCOCC2)n1)c1cccc([N+](=O)[O-])c1,-0.7%,-2.5,8.9%,-1.7,10.4µM*,nt
CSc1ccccc1C(=O)NCCSc1ccc(C)cc1,-4.4%,0.3,-0.3%,6.1,2.7%,-27.0%
O=C1CCC2(C(=O)O)Sc3ccccc3N12 (centres undefined),9.5%,-2.5,nt,-19.0,5.8%,5.5%
SMILES,SARS PLP yeast,CHX counter,Pf growth 96h,Shiga toxin inh,Pf growth 48h,NS1 inh
C#CC[N+](CC)(CC)CC#Cc1cccc(Cl)c1,-1.7%,-4.3,?,-7.3,10.4µM*,18.0%
COc1ccc(Nc2nc(Nc3ccc(OC)cc3)nc(SC3=NCCS3)n2)cc1,-3.3%,-7.6,11.7µM*,-13.1,nt,11.1%
COc1ccccc1NC(=O)Nc1ccc(Br)cn1,2.6%,-4.5,12.9%,5.4,36.2%,-14.9%
COc1ccc(NC(=O)Nc2cc(C(=O)O)ccc2N2CC3CC(C2)c2cccc(=O)n2C3)c(OC)c1 (centres undefined),-4.9%,8.5,-24.2%,13.1,0.0%,?
COCCN(CC1CCCN(C2Cc3ccccc3C2)C1)C(=O)c1cccs1 (centres undefined),-7.4%,27.1*,29.3%,29.0*,?,-5.8%
CCn1c(SCc2nc3ccccc3[nH]2)nnc1-c1cnccn1,0.9%,23.0*,?,55.2*,37.9%,-9.2%
CN(CC(=O)NCCc1ccc(S(N)(=O)=O)cc1)S(=O)(=O)/C=C/c1ccccc1,-1.9%,-1.7,16.2%,3.5,-1.1%,8.5%
O=C(NC(=S)NCC1CCCO1)c1ccccc1F (centres undefined),0.9%,25.8*,?,43.4,59.2%,7.8%
COc1ccc(S(=O)(=O)NCCOc2ccc(Cl)cc2)cc1,?,nt,35.7%,nt,-7.2%,nt
Cc1ccc(C2CC(=O)Oc3ccc(O)cc32)cc1 (centres undefined),nt,5.1,nt,i,nt,nt
COC(=O)CC(=O)CSc1nc(C)cc(C)c1C#N,-0.9%,-2.2,8.28µM*,25.4,20.5%,12.1%
Cc1ccc2nc(-c3ccccn3)cc(C(=O)N3CCN(c4ncccn4)CC3)c2c1,-8.6%,-1.9,2.62µM*,-3.3,21.8%,-14.5%
O=C(Cn1nc(-c2cccc(Cl)c2)ccc1=O)NCC1COCCO1 (centres undefined),-1.6%,nt,61.4%,nt,-2.1%,nt
CCCCCCCCCCOC(=O)c1csc2nnsc12,9.9%,1.4,17.3%,-0.9,-0.8%,13.2%
O=C(NC(=S)NCCc1ccccc1)c1ccccc1,16.7%,17.6*,18.3%,44.7*,32.0%,2.3%
CNc1ncc(C(=O)c2ccc(Cl)c(Cl)c2)s1,-16.0%,37.7*,106.8%,94.1*,82.4%,-41.9%
COc1ccc(C(C(=O)NC2CCCC2)N(Cc2ccc(C)cc2)C(=O)c2ccn[nH]2)cc1OC (centres undefined),3.3%,0.9,20.5%,-14.1,20.1%,7.4%
CC(NC(=O)COC(=O)c1cc([N+](=O)[O-])ccc1N1CCOCC1)c1ccccc1 (centres undefined),-0.8%,9.5,?,1.9,-7.7%,7.2%
C/C(=N/NC(=O)Cc1ccccc1)c1ccc(C)s1,-6.1%,25.4*,46.2%,-27.9,68.1%,5.4%
CCc1cccc(C)c1NC(=O)CC1Oc2ccc(C)cc2NC1=O (centres undefined),-0.5%,2.8,?,-1.3,0.0%,-3.8%
Cc1ccc(SCCN2CCN(CC(C)C)CCC2=O)cc1,4.6%,31.2*!,44.7%,84.5*,7.2%,-9.4%
C=CCSC1=N/C(=C\c2ccc3c(c2)OCO3)C(=O)S1,-2.8%,-3.4,0.415µM*,-1.3,-1.7%,-9.3%
